Shown are actives, neighbours in structure and some others; about 2.2% of the full set was active somewhere.
KLF5 inhibitor: inhibitors of KLF5 expression; DLD-1 KLF5 promoter-luciferase reporter, luminescence; inhibition, % at 5 µM; hit rate 0.23% among 290,000; AID 1700;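 active = inhibition above a per-plate limit of that plate's mean compound inhibition plus 3 SD, cut at about 60% in these data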;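 also: higher means less KLF5 promoter-driven luciferase light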
APP transl inh: APP translation inhibition; SH-SY5Y APP 5'UTR-luciferase reporter, luminescence; inhibition, % at 2 µM; hit rate 0.82% among 190,000; AID 1285;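 active = inhibition above a set limit, derived from the sample mean plus 3 SD, cut at about 45% in these data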
Ba/F3 V617F tox: reduce viability of Ba/F3 cells dependent on JAK2V617F. hit rate 1.1% among 220,000. Ba/F3 EpoR-JAK2V617F viability, ATP luminescence. AID 1446. inhibition, % at 5.6 µM;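 active = inhibition above the campaign mean plus 3 SD over all tested compounds, cut at about 24% in these data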;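 also: cytokine-independent growth of Ba/F3 cells driven by EpoR plus mutant JAK2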
BaF3 parental: parental Ba/F3 viability inhibition as JAK2V617F counter-screen. CellTiter-Glo ATP luminescence. inhibition, % at 5.6 µM. hit rate 1.1% among 220,000;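 active = inhibition above a per-campaign cutoff, the mean inhibition of all tested compounds plus 3 SD, cut at about 27% in these data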
aSyn 5UTR inh: 5' untranslated region of α-synuclein, MLPCN primary screen; alpha-synuclein 5'UTR reporter, inhibitor activity; inhibition, % (tested at 7.5 µM); hit rate 0.82% among 300,000; AID 1813; in the data active = inhibition above about 60%;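 also: H4 neuroglioblastoma cells stably carrying SNCA 5'UTR luciferase fusion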
IEC-6 tox: counter-screen for KLF5 inhibitors: cytotoxicity in IEC-6 cells. IEC-6 cytotoxicity, luminescence viability. inhibition, % at 5 µM. hit rate 0.78% among 290,000; in the data active = inhibition above about 22%
Of the large screens only hits and unclear results are named; the others gave an inactive call.

CCOC(=O)Cn1nc(C)c2ccccc2c1=O	none
Cc1ccc(NC(=O)Nc2ccnc(-c3cccnc3)n2)cc1	APP transl inh 83, aSyn 5UTR inh 110
CC(C)CCN(C(=O)C1=COCCO1)c1c(N)n(Cc2ccccc2)c(=O)[nH]c1=O	none (no result: KLF5 inhibitor, APP transl inh, Ba/F3 V617F tox, BaF3 parental, IEC-6 tox)
O=C(/C=C/Nc1ccccc1Br)c1ccccn1	aSyn 5UTR inh 114
O=C(NC1=C(Nc2ccc(Cl)cc2)C(=O)c2ccccc2C1=O)c1ccccc1	none
O=C(Nc1ccncc1)C1COc2ccccc2O1 (centres undefined)	none
O=C(O)c1ccc2cc(-c3ccccc3)[nH]c2c1	aSyn 5UTR inh 65.7 (no result: KLF5 inhibitor, APP transl inh, Ba/F3 V617F tox, BaF3 parental, IEC-6 tox)
CC(=C\c1ccccc1)/C=C1/SC(=S)N(CCCC(=O)O)C1=O	aSyn 5UTR inh 67 (no result: APP transl inh, Ba/F3 V617F tox, BaF3 parental)
CN(C)c1nc(N/N=C/c2ccccc2O)nc(Nc2ccc(F)cc2)n1	APP transl inh 48
CC(C)(C)OC(=O)N[C@@H](Cc1ccccc1)c1nnc(S(=O)(=O)Cc2ccccc2)o1	APP transl inh 64, Ba/F3 V617F tox 58 (no result: aSyn 5UTR inh)
Cc1nn(-c2ccccc2)c(C)c1/C=N/NC(=O)c1cc(-c2cccc3ccccc23)n[nH]1	none
O=C1C2C3C=CC(CO)(O3)C2C(=O)N1c1ccccc1-c1ccccc1 (centres undefined)	APP transl inh 70 (no result: aSyn 5UTR inh)
CCCCCC(=O)C(=O)c1ccc(O)cc1O	none (no result: APP transl inh)
Cc1nc(-c2nnc(SCC(=O)Nc3ccc(Cl)cc3)n2C)cs1	none (no result: APP transl inh)
CCCCCN(C(=O)NC(=O)NC(C)CC)S(C)(=O)=O (centres undefined)	BaF3 parental 89.0
COc1ccc(/C=C/C(=O)c2cc(Br)ccc2OC(=O)c2ccco2)cc1OC	APP transl inh 87
CCOc1ccccc1NC(=O)C1CCCN(S(=O)(=O)c2c(C)[nH]c(=O)[nH]c2=O)C1 (centres undefined)	APP transl inh 45.4
CCOC(=O)Cc1csc(/N=C/c2c(O)n(-c3ccc(C)c(C)c3)c(=O)c3ccccc23)n1	aSyn 5UTR inh 105
CC(=O)c1cccc(S(=O)(=O)NCCC(=O)O)c1	BaF3 parental 34.3
COc1ccc2[nH]cc(CCNC(=O)c3ccccc3Cl)c2c1	none (no result: APP transl inh, Ba/F3 V617F tox, BaF3 parental)
COc1ccc(C2=NN(C(=O)COc3ncnc4ccccc34)C(c3ccco3)C2)cc1 (centres undefined)	aSyn 5UTR inh 64
COc1ccc(OCC(=O)NNC(=O)c2cccc(S(=O)(=O)N(C)C)c2)cc1	APP transl inh 50.5
COc1ccc(CCNS(=O)(=O)c2ccc(-n3cnnn3)cc2)cc1OC	none (no result: APP transl inh, Ba/F3 V617F tox, BaF3 parental)
CN(C)CC(CCC(CN(C)C)C(=O)c1ccccc1)C(=O)c1ccccc1 (centres undefined)	KLF5 inhibitor 91, Ba/F3 V617F tox 99, BaF3 parental 104, IEC-6 tox 100 (no result: APP transl inh)
CCc1ccccc1N(CC(=O)NC1CCCCC1)C(=O)CNC(=O)c1ccco1	none (no result: APP transl inh, Ba/F3 V617F tox, BaF3 parental)
Cc1ccc(C(=O)N2CCN(CCNC(=O)C(=O)NCc3ccc(Cl)cc3)CC2)cc1	none (no result: APP transl inh, Ba/F3 V617F tox, BaF3 parental)
CC(=O)NC(Cc1ccc(F)cc1)C(=O)NC1CCN(C(=O)Nc2ccccc2C)CC1 (centres undefined)	none (no result: APP transl inh, Ba/F3 V617F tox, BaF3 parental)
O=C1C(Cl)=C(NC(=O)c2ccccc2)C(=O)C(Cl)=C1NC(=O)c1ccccc1	IEC-6 tox 100.1 (no result: APP transl inh, Ba/F3 V617F tox, BaF3 parental)
COc1ccccc1N1C(N)=NC(N)=NC12CCCCC2	none (no result: APP transl inh, Ba/F3 V617F tox, BaF3 parental)
CCN(CC)S(=O)(=O)c1cccc(C(=O)N/N=C(\C)c2ccc(O)cc2O)c1	aSyn 5UTR inh 111
Cc1cc(-c2ccc(N3CCOCC3)cc2)nc2ccccc12	none
CCOC(=O)N1CCN(S(=O)(=O)c2ccc(C(=O)NNc3nc4cc(C)cc(C)c4s3)cc2)CC1	aSyn 5UTR inh 66
CCCCCNC(=O)N[C@H](C(=O)O)C(C)C	BaF3 parental 89.9
COc1ccc(C2NN=C(c3c[nH]c4ccccc34)C2O)cc1 (centres undefined)	none (no result: APP transl inh, Ba/F3 V617F tox, BaF3 parental)
COc1ccc(S(=O)(=O)Nc2c(C(=O)O)[nH]c3ccc(OC)cc23)cc1	none (no result: APP transl inh, Ba/F3 V617F tox, BaF3 parental)
CCOc1ccc(C(=O)c2ccncc2)cc1	none
O=C(CN1C(=O)NC2(CCOc3ccccc32)C1=O)NCC(F)(F)F (centres undefined)	none (no result: APP transl inh, Ba/F3 V617F tox, BaF3 parental)
COc1ccc(COc2cc(-c3cccc(OC)c3)nc3ccc(N)cc23)cc1	APP transl inh 95.6, Ba/F3 V617F tox 80.7, BaF3 parental 83.7
Cc1ccc(C)c(NC(=S)NC(NC(=O)Cc2cccc3ccccc23)C(Cl)(Cl)Cl)c1 (centres undefined)	aSyn 5UTR inh 112
Cc1ccc(/C=C(\C#N)C(=O)NC(C)c2ccccc2)o1 (centres undefined)	none (no result: APP transl inh, Ba/F3 V617F tox, BaF3 parental)
CSc1cccc(NC(=O)c2cc(S(=O)(=O)N3CCc4ccccc43)cn2C)c1	none (no result: APP transl inh, Ba/F3 V617F tox, BaF3 parental)
CC1(C)Cc2ccccc2C(NNC(=O)c2ccc(Br)o2)=N1	none (no result: APP transl inh, Ba/F3 V617F tox, BaF3 parental)
O=C(Nc1ccc(N2CCOCC2)cc1)c1cn2ccccc2n1	aSyn 5UTR inh 65
CCN(C(=O)COC(=O)/C=C/c1c(C)nn(Cc2ccc(C)cc2)c1C)C1CCS(=O)(=O)C1 (centres undefined)	none
COCCN(Cc1cc2ccc(C)cc2n2nnnc12)Cc1nnnn1C(C)(C)C	APP transl inh 46
O=C(NCc1ccco1)c1cc([N+](=O)[O-])ccc1N1CCCCC1	none
O=C(c1ccc(Cl)cc1)N1CCCCC(Sc2nnc(-c3ccc4c(c3)OCO4)o2)C1=O (centres undefined)	aSyn 5UTR inh 92.0
CCc1nc(NC(=O)Cc2csc(C)n2)sc1C(=O)OC	none (no result: APP transl inh, Ba/F3 V617F tox, BaF3 parental)
CCSc1nnc(-c2ccc(OC)cc2)o1	none
Cc1ccc(NC(=O)CN2CCc3ccccc3C2)cc1S(=O)(=O)N(C)C	none
COc1ccc2c(c1)NC(C)(C)C=C2C	none
COc1ccc(N2C(N)=NC(N)=NC23CCCC3)cc1	Ba/F3 V617F tox 56.7, BaF3 parental 63.9
N=c1n(N)c2ccccc2n1CC(=O)c1ccc(Br)cc1	none (no result: APP transl inh, Ba/F3 V617F tox, BaF3 parental)
CCOC(=O)c1c(CNc2ccncc2)n(C)c2cc(Br)c(O)cc12	Ba/F3 V617F tox 38, BaF3 parental 41
CC#CC[N+](C)(C)CCCCCCCCCCCC	Ba/F3 V617F tox 101, BaF3 parental 81, IEC-6 tox 24
Cc1ccc(OCc2nc(C#N)c(NCc3ccc4c(c3)OCO4)o2)cc1	APP transl inh 67
Cc1ccc(NC(=O)CSc2nc3ccccc3c3nc4ccccc4n23)cc1	APP transl inh 51, aSyn 5UTR inh 110
C=CC[n+]1c(/C=C2\C=Cc3cc(C)ccc3N2CC)ccc2ccccc21	Ba/F3 V617F tox 100.3, BaF3 parental 80.4, aSyn 5UTR inh 67.2, IEC-6 tox 40.8
COCCOC(=O)c1[nH]c2c(c1C)C(=O)CC(c1ccc(OC)c(OC)c1)C2 (centres undefined)	none (no result: APP transl inh, Ba/F3 V617F tox, BaF3 parental)
Cc1cc(NC(=O)CSc2nnc(-c3ccc(O)cc3)o2)no1	none (no result: APP transl inh)
Fc1ccc(-n2nnc(-c3cnc4ccccc4c3)n2)cc1	aSyn 5UTR inh 94
CCOc1ccc(N/C(N)=N/c2nc(CSc3nnc(C)s3)cc(=O)[nH]2)cc1	aSyn 5UTR inh 84.2 (no result: APP transl inh)
CCOc1ccc(Cn2c(=O)oc3ccccc32)cc1	none (no result: APP transl inh, Ba/F3 V617F tox, BaF3 parental)
O=C1C2C3c4ccccc4C(c4ccccc43)C2C(=O)N1c1ccncc1 (centres undefined)	Ba/F3 V617F tox 66, BaF3 parental 71
CC(/C=C1\SC(=O)N(CCCC(=O)O)C1=O)=C\c1ccccc1	APP transl inh 78, aSyn 5UTR inh 103
O=C1CN(C(=O)COC(=O)c2cc(S(=O)(=O)N3CCOCC3)ccc2Cl)c2ccccc2N1	none (no result: APP transl inh)
O=C(Oc1ccc(-n2cnnn2)cc1)c1ccccc1	none
O=C(O)c1cc(N=Nc2c(O)ccc3ccccc23)cc(C(=O)O)c1	none (no result: aSyn 5UTR inh)
Cc1n[nH]c(=O)nc1NC1CCCCC1	APP transl inh 60.2
